Screens from PubChem BioAssay.
Sampled rows, rich in hits. Any-hit rate of the full collection: about 12%.
G9a block: blocks human histone lysine methyltransferase G9a. G9a H3K9 monomethylation, AlphaScreen, 2 h. 8.8% of 350,000 active. Potency, µM (doses to about 102 µM), most hits filed as inhibitors; further: nearly all actives have a fitted effect of over 75% in size
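Chemiluminescent proximity detection of H3K9 monomethylation, read after 10 min bead incubation in the dark. Reaction: 20 nM G9a, 500 nM biotin-H3K9 peptide, 20 uM SAM cofactor, 2 h, room temperature, following 15 min enzyme-compound preincubation.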
PI5P4Ka inh: inhibitors of human PI5P4K alpha; PI5P4Kalpha enzyme, ADP-Glo luminescence, 60 min; active compounds read low; AID 652105; max response, %; P48426; 1.2% of 330,000 active; active means max response of -50% or lower; inconclusive means between -30% and -50%; inactive means -30% or higher; further: value at the top dose of about 77 µM
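Compounds were pin-transferred onto PI5P4Kalpha and substrate in HEPES pH 7.4 buffer with EGTA, CHAPS and 5% DMSO. ATP (5 microM final) started the reaction, which ran 60 minutes at room temperature before ADP-Glo detection.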
JMJD2A Tudor inh: inhibitors of human JMJD2A Tudor domain; O75164; Potency, µM (doses to about 114 µM), hits mostly inhibitors; 4.4% of 390,000 active; AlphaScreen JMJD2A-Tudor / H3K4me3 peptide binding; further: nearly all actives have a fitted effect of over 50% in size
BAZ2B block: BAZ2B (human) inhibition. 4.4% of 360,000 active. AlphaScreen BAZ2B-H3K14Ac peptide displacement. AID 504333. Potency, µM (titrated, usually from 114 µM), usual class: inhibitors. Q9UIF8; further: nearly all actives have a fitted effect of over 60% in size
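BAZ2B (50 nM) with biotin-H3(5-23)K14Ac peptide (50 nM) in PBS pH 7.4, 0.01% Tween-20, preformed 30 min, then compound 30 min at room temperature; top concentration 110uM. AlphaScreen streptavidin donor/nickel chelate acceptor beads (10 ug/mL final), 20 min dark, signal read.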
HP1b binding inh: blocks HP1-beta chromodomain binding to methylated histone tails. AID 540317. 0.56% of 390,000 active. Potency, µM (series often up to 114 µM), hits mostly inhibitors. AlphaScreen HP1-beta / biotin-H3K9me3 peptide binding; further: nearly all actives have a fitted effect of over 70% in size
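Compound inhibition of the preformed complex between 50 nM HP1-beta and 50 nM biotinylated H3K9me3 peptide was read by AlphaScreen. Buffer was PBS pH 7.4 with 0.01% Tween-20. Incubations ran 30 min at room temperature, with 10 ug/mL donor/acceptor beads.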
PLK1 PBD inh: blocks phosphopeptide binding to human PLK1 polo-box domain; P53350; Plk1 PBD binding of FITC phosphopeptide, fluorescence polarization; Potency, µM, usual class: inhibitors; 2.8% of 360,000 active; further: series mostly up to about 57 µM; nearly all actives have a fitted effect of over 65% in size
Numbers stand for hits; - = inactive; ? = inconclusive; . = no result shown; [ ] = dose if it differs, or a comment. Unless noted, the call rests on the fitted dose curve; in most records, active means well fitted curve in the direction sought with a large enough effect; inconclusive means small, poorly fitted or top-dose-only effect, or another doubt; inactive means no such curve, though single readings can be large; an effect the other way counts as inactive or inconclusive.

SMILES | G9a block | PI5P4Ka inh | JMJD2A Tudor inh | BAZ2B block | HP1b binding inh | PLK1 PBD inh
CCOc1ccc(Nc2nc(N)c(C(=O)c3ccccc3Cl)s2)cc1 | - | . | 45µM | ? | ? | .
COc1ccc(CNc2ncncc2-c2ccc(N(C)C)cc2)c(OC)c1 | -[0.501 µM] | . | . | . | . | .
[O-]/[N+](=C/c1ccco1)c1ccccc1 | - | - | - | - | - | -
COC(=O)CN1C(=O)[C@H]2[C@@H](c3ccc(C)o3)N3C(=O)CN(CC4CC4)C(=O)[C@@]3(C)[C@H]2C1=O | 50µM | - | - | - | - | -
Cc1cc(C(=O)CN2C(=O)NC(C)(c3cccc(Br)c3)C2=O)c(C)n1Cc1ccco1 (centres undefined) | 50µM | - | - | - | - | -
O=C(Nc1cccnc1Cl)c1ccc(=O)oc1 | 35µM | ? | ? | 56µM | - | -
CCOC(=O)CNC(=O)C(=O)c1c(O)[nH]c2ccccc12 | -[12.7 µM] | - | 50µM | - | - | -
O=[N+]([O-])c1ccc(Nc2nc(N/N=C/c3cccc(F)c3)nc(N3CCCC3)n2)cc1 | - | - | - | - | - | -
COc1ccc(CNS(=O)(=O)c2ccc3c(c2)CCN3C(=O)C2CCC2)cc1 | - | - | - | - | - | -
COc1ccc(C(=O)CCS(=O)(=O)c2ccc(C)cc2)cc1OC | - | - | - | - | - | 12µM
CCCCCCCC1CC(/C(C)=N/NC(N)=O)OC1=O (centres undefined) | - | - | 40µM | - | - | 12µM
O=C(O)CCNC(=O)c1ccccc1 | - | - | - | - | - | -
O=C(CN1CCN(Cc2ccc(Cl)cc2)CC1)N1CCc2ccccc21 | - | - | - | - | - | -
Cc1cccc(NC(=O)c2cc(-c3ccc4c(c3)OCCO4)on2)c1 | - | . | - | - | - | .
CCCCN(CC)C(=O)Nc1ccc2c(c1)N(C)C(=O)c1ccccc1S2 | - | . | ? | ? | - | .
COC(=O)COc1cccc(NS(=O)(=O)c2cccc([N+](=O)[O-])c2)c1 | - | - | - | - | - | -
CCOC(=O)c1c(NC(=O)c2ccc(S(=O)(=O)N3CCOCC3)cc2)sc2c1CCN(C)C2 | 50.1µM | . | - | ? | - | -
COC(=O)C(C(C)C)N1CC(=O)c2ccccc2S1(=O)=O (centres undefined) | . | . | - | . | - | .
CC1(C)Oc2ccc3ccc(=O)oc3c2/C(=C/Nc2cccc(O)c2)C1=O | 45µM | - | 40µM | ? | ? | -
N#Cc1ccc(S(=O)(=O)N2CCN(c3nc(-c4cccs4)nc4ccccc34)CC2)cc1 | . | . | - | . | - | .
CS/C(N)=N/N=C/c1cc(Br)cc(Br)c1O | - | - | - | 13µM | - | -
C/C(=N\Nc1ccc(Cl)c(C(=O)O)c1)c1ccc2c(c1)OCO2 | 4.5µM | - | - | ? | - | -
O=C(NNc1cc(Cl)cc(Cl)c1)c1sccc1Cl | . | . | - | . | - | .
CCCOc1ccc(NC(=O)C(=O)NCCCN2CCOCC2)cc1 | - | . | - | - | - | .
CCCNC(=O)[C@H]1O[C@@H]1C(=O)N[C@H](C(=O)N1CCC[C@H]1C(=O)OC)[C@@H](C)CC | - | . | . | . | . | .
SMILES | G9a block | PI5P4Ka inh | JMJD2A Tudor inh | BAZ2B block | HP1b binding inh | PLK1 PBD inh
O=C(COc1ccccc1)Nn1cnc2ccccc21 | 20µM | . | - | ? | - | ?
O=C(NCCc1ccccc1)c1ccc2nc(N3CCOCC3)sc2c1 | . | - | - | - | - | -
CCn1c(C(=O)N2CCCC(C(=O)N3CCN(c4cc(C)ccc4C)CC3)C2)cc2sccc21 (centres undefined) | - | . | ? | ? | - | .
Cc1ccccc1N1CCN(Cc2ccc(Br)o2)CC1 | 10µM | - | 1µM | 56µM | ? | ?
CCN1CCc2c(sc(NC(=S)NC(=O)c3ccc(Cl)cc3)c2C(N)=O)C1 | 32µM | - | ? | - | - | ?
O=C(c1cc([N+](=O)[O-])ccc1N1CCOCC1)N1CCN(c2ccc([N+](=O)[O-])cc2)CC1 | 11.2µM | - | - | - | - | -
COc1ccc(C(=O)N/N=C(/C)c2cccc(NC(=O)c3ccncc3)c2)cc1OC | -[0.501 µM] | - | - | - | - | -
CCn1c(-c2ccccc2)c[nH]c1=S | ? | - | 8.91µM | - | ? | -
O=C(Nc1cccnc1)C(Cc1ccccc1)n1cccc1 (centres undefined) | 50.1µM | - | - | ? | - | -
O=C(Nc1ccc(N2CCCC2)cc1)c1cc([N+](=O)[O-])ccc1N1CCOCC1 | . | - | 44.7µM | ? | ? | -
Cc1ccccc1CN1CCN(C/C=C/c2ccccc2)CC1 | ? | . | 3.2µM | - | ? | -
C=CCSc1nccc(-c2nn(-c3ccc(C)cc3)ccc2=O)n1 | 50.1µM | - | - | - | - | -
N#Cc1cc2nc(O)c(O)nc2cc1[N+](=O)[O-] | - | -57.3 | 79.4µM | - | - | -
CC1(C)CC(NC(=O)c2cc(S(=O)(=O)N3CCOCC3)c(Cl)cc2Cl)CC(C)(C)N1 | -[0.501 µM] | - | - | 50.1µM | - | -
N#C/C(=C/c1cn(-c2ccccc2)nc1-c1cccc(S(=O)(=O)N2CCCC2)c1)C(=O)NCc1ccco1 | 50.1µM | ? | - | - | - | ?
CCOc1ccc(OCCOCCn2ccnc2)cc1 | ? | - | 8.9µM | 79µM | ? | -
COc1ccc(C2Nc3ccccc3C(=O)N2NS(=O)(=O)c2ccc(C)cc2)c(OC)c1 (centres undefined) | - | - | - | - | - | -
COc1ccc(C(=O)CSc2nnc(CNC(=O)c3ccco3)n2C)cc1 | -[12.7 µM] | - | - | - | - | -
Nc1ccc(Nc2ccc([N+](=O)[O-])cc2[N+](=O)[O-])cc1 | 45µM | - | ? | 28µM | ? | -
Clc1cccc(Cl)c1/C=C/c1nc2ccccc2[nH]1 | - | . | - | - | - | -
CCOc1ccc(N2CCCn3c2nc2c3c(=O)n(CCc3ccccc3)c(=O)n2C)cc1 | 3.2µM | . | . | - | . | .
Cc1cccc(N(C)C(CNS(=O)(=O)c2ccccc2)c2ccccc2)c1 (centres undefined) | - | . | - | - | - | .
O=C(c1cccc(Cl)c1)N1CCN(c2ncccn2)CC1 | - | - | - | - | - | -
Cn1nc(Cc2n[nH]c(=S)n2C)c2ccccc2c1=O | . | - | 3.98µM | - | - | -
